The record followed here is PubChem BioAssay (NCATS).

Assay [1] is described as follows: AP1 Signaling Pathway (AID 357; active means well fitted curve in either direction with a large enough effect, not every such curve was filed as active;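 further: ME-180 reporter cells stimulated with EGF at its EC50 level; on the % scale 0 is the no-effect control and ±100 the full control effect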). To be noted: ME-180 AP-1-bla reporter, EGF-induced, beta-lactamase ratio, 5 h. The gist of the method:
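First, ME-180 AP-1-bla cells were cultured overnight at 37 °C in low-serum Opti-MEM. Next, titrated compounds with EC50 EGF were incubated 5 hours. Finally, CCF4 was added for 2.5 hours and the 460/530 nm ratio recorded.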

Assay [2] concerns the target Cytochrome P450 1A2 (Homo sapiens) (UniProt P05177). Briefly: p450-cyp1a2 (AID 410; calls by dose curve). The gist of the method: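 O-Demethylation of luciferin 6' methyl ether by human CYP1A2 is monitored as luciferase luminescence. Substrate sits at Km (100uM); enzyme is 20nM. Values are scaled to 57 uM furafylline as maximal inhibition.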
Assay [3] is described as follows: NFAT Signaling Pathway (AID 444; active means well fitted curve in either direction with a large enough effect, not every such curve was filed as active;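 further: carbachol stimulus at about its EC50 of 1 µM final; on the % scale 0 is the no-effect control and ±100 the full control effect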). To be noted: Jurkat NFAT-bla M1, carbachol, beta-lactamase ratio, 5 h. The gist of the method: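 Jurkat cells carrying an NFAT-driven β-lactamase reporter and co-transfected muscarinic M1 receptor were treated with compound plus carbachol (1 uM final, an EC50 level) for 5 h at 37 °C. CCF4 loading followed for 1 h at RT; 460/530 nm ratio gave %activity.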

A short description of assay [4]: Stat Signaling Pathway (AID 446; active means well fitted curve in either direction with a large enough effect, not every such curve was filed as active;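 further: ME-180 cervical cancer cells given 40 pM IL-6 alongside compound; SIE-controlled beta-lactamase reporter measured as 460/530 nm FRET emission ratio; on the % scale 0 is the no-effect control and ±100 the full control effect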). To be noted: ME-180 (cervical carcinoma) SIE beta-lactamase reporter, IL-6 stimulated, 5 h. The gist of the method:
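FRET read-out (405 nm excitation, 460/530 nm emission) of a beta-lactamase reporter under a STAT-inducible element in ME-180 cervical carcinoma cells. Cells with compound receive 40 pM IL-6 for 5 h. Values are normalised to AC90 stimulation and AC90 JAK-inhibitor controls.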

Assay [5] has as its target Glucocorticoid receptor (Homo sapiens) (UniProt P04150). Briefly: GR-GFP Redistribution (AID 450;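 active means compounds whose dose series gives a full or clear partial fitted curve of increased nuclear translocation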; further: potency means the concentration at half of the fitted maximal effect). To be noted: U2OS GR-GFP nuclear translocation, laser cytometry, 2 h.
Assay [6] has the same target. Briefly: GR-EFC Redistribution (AID 451; calls by dose curve; further: potency means the concentration at half of the fitted maximal effect). To be noted: CHO-K1 GR-EFC translocation, beta-gal luminescence, 2 h. The gist of the method:
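CHO-K1 cells stably expressing nuclear-localized β-gal enzyme acceptor and GR fused C-terminally to the enzyme donor fragment; ligand-driven nuclear translocation restores β-gal by complementation. Compounds titrated up to 46 uM final, 2 h at 37 °C; luminescence read.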

In assay [7] the target is Mitogen-activated protein kinase 10 (Mus musculus) (UniProt Q61831). Briefly: JNK3 AlphaScreen Assay (AID 530; active means well fitted curve in either direction with a large enough effect, not every such curve was filed as active;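 further: kinase came from lysate of stimulated human HepG2 cells; signal reports phosphorylation of biotinylated GST-cJun 1-79 at Ser73 with 10 µM ATP; on the % scale 0 is the no-effect control and ±100 the full control effect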). The gist of the method:
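Phosphorylation of biotinylated GST-cJun(1-79) at Ser73 is measured by AlphaScreen proximity luminescence. Enzyme is JNK3 in HepG2 lysates activated with interleukin-1beta and tumor necrosis factor alpha; ATP is 10 uM final.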
(Bead proximity is the source of the signal in Alpha formats.)

Assay [8] deals with 3',5'-cyclic-AMP phosphodiesterase 4B (Homo sapiens) (UniProt Q07343). Briefly: qHTS Assay for Inhibitors of PDE-IV (AID 607; active means well fitted activation curve with a large enough effect in the main read-out, with a control signal flat, not every such curve was filed as active; further: % of control where 0% means no effect). The essentials: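 Cell-based read-out of cAMP via a modified cyclic nucleotide-gated channel and membrane potential dye (535/590 nm) in HEK293 cells expressing PDE4 endogenously. Compounds tested up to 22.9 uM final; 100 uM RO 20-1724 reference.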
Background: In qHTS, concentration-response curves come from the screen itself.

Assay [9] is described as follows: qHTS Assay for Lipid Storage Modulators (AID 1519; calls by dose curve). To be noted: Drosophila S3 cells, BODIPY lipid droplet/cell ratio, laser cytometry, cells loaded with oleic acid; for activity change, negative = inhibition: at 25.7 µM (top of the series). The essentials: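 Cells seeded at 5,000 per well were treated with compounds over a concentration series and loaded with oleic acid (400 uM, as added). Lipid droplet fluorescence (488 nm excitation, 500-530 nm channel) was read by laser-scanning cytometry and normalized to 20 uM Triacsin C.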

Assay [10] has as its target ATP-dependent 6-phosphofructokinase (Trypanosoma brucei brucei) (UniProt O15648). Briefly: qHTS Assay to Find Inhibitors of T. brucei phosphofructokinase: hit validation (AID 492961). The gist of the method: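 Reaction: 0.1 M triethanolamine pH 8.0, 5 mM MgCl2, F6P 0.5 mM, ATP 0.1 mM, PFK 1.25 nM, 45 min RT. Read-out: ADP-Glo luminescence. Analysis: concentration-response fits, classed by r2 and efficacy.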

Assay [11] concerns the target Ubiquitin carboxyl-terminal hydrolase 1 (Homo sapiens) (UniProt O94782). Briefly: Inhibitors of USP1/UAF1: Pilot qHTS (AID 504865).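 Further: rhodamine fluorescence freed from ubiquitin-rhodamine substrate followed over time; top concentration of the series differs between compounds; on the % scale 0 is the no-effect control and ±100 the full control effect; nearly all actives have a fitted effect of over 35% in size.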 The essentials: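 1nM USP1/UAF1 + cpd, 15 min RT; start w/ Ub-Rho 150nM final; kinetic FL 480/540 nm, 6 reads q60 s. Buffer 50mM HEPES pH 7.8, 0.5mM EDTA, 1mM TCEP, 0.01% Tween-20, 0.1 mg/ml BSA.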
The target in assay [12] is Luciferin 4-monooxygenase (Photinus pyralis) (UniProt P08659). Briefly: Biochemical firefly luciferase enzyme assay for NPC (AID 624030).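 Further: purified P. pyralis luciferase at 10 nM with luciferin and ATP substrate; 0% = DMSO and -100% = full luciferase inhibition by PTC124 control; nearly all actives have a fitted effect of over 70% in size.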 The essentials: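 Counter-screen for direct inhibition of the luciferase enzyme by approved-drug library compounds, run at 10 nM enzyme in 50 mM Tris acetate (final). Luminescence was read within 5 min of enzyme-buffer addition and normalized to PTC124 versus DMSO (0%).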

A short description of assay [13]: qHTS profiling for inhibitors of Plasmodium falciparum proliferation (AID 504749).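 Further: 0% = DMSO vehicle and full inhibition = artemisinin control; nearly all actives have a fitted effect of over 60% in size.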 To be noted: P. falciparum in erythrocytes, SYBR Green DNA, 72 h, at 12.8 µM (top of the series). The essentials:
(§1)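 Quantitative HTS: compounds pinned into medium, infected erythrocytes added (0.3% parasitemia, 2.5% hematocrit), 72 h culture at 37 C under 5% CO2. Saponin/Triton lysis with SYBR Green I, overnight RT, then fluorescence read.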

The test system of the next assay is AS120. The assay is described as above. To be noted: P. falciparum in erythrocytes, SYBR Green DNA, 72 h; series mostly up to 28.7 µM. The gist of the method:
as §1

A further assay relates to CP238. The description is as above. To be noted: P. falciparum in erythrocytes, SYBR Green DNA, 72 h; series mostly up to 12.8 µM. The essentials:
as §1

A further assay has as its system FAB9. The assay is described as above. To be noted: P. falciparum in erythrocytes, SYBR Green DNA, 72 h; series mostly up to 12.8 µM. The gist of the method: as §1
The mark [14] stands for this setting: at 7.69 µM (top of the series) unless noted.
Setting [15] is: measured here: cell count channel max response.
Setting [16] is: measured here: lipid channel max response.

Structures are written as SMILES. Several values for one entry are separate records, joined by “and”; a condition that tells them apart may be missing. Equal values may be shown once. Records with an inconclusive call do not appear. Activity calls are given as the source filed them. Unless noted, the call rests on the fitted dose curve; in most records, active means well fitted curve in the direction sought with a large enough effect; inconclusive means small, poorly fitted or top-dose-only effect, or another doubt; inactive means no such curve, though single readings can be large; an effect the other way counts as inactive or inconclusive.

Sequence of Ubiquitin carboxyl-terminal hydrolase 1 (Homo sapiens) (O94782 whole entry, looked up): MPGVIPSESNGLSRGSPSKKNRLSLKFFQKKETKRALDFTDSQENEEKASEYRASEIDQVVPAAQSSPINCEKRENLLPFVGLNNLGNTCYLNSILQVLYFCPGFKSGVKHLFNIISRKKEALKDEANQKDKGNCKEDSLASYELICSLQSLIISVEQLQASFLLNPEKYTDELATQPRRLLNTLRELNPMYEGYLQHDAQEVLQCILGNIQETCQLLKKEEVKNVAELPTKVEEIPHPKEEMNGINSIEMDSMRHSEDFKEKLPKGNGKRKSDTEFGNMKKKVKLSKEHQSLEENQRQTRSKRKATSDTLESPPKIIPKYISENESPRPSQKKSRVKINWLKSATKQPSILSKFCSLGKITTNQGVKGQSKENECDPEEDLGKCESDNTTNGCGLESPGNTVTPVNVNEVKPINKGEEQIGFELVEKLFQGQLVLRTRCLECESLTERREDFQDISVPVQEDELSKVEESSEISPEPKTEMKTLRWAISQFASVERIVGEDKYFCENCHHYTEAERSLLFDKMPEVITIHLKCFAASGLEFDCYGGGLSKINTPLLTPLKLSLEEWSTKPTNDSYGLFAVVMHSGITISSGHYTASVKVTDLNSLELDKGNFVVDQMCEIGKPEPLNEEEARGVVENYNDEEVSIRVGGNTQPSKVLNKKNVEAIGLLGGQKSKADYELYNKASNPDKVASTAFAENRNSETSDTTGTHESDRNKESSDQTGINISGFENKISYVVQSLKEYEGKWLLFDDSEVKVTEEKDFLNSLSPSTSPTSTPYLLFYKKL
Sequence of 3',5'-cyclic-AMP phosphodiesterase 4B (Homo sapiens) (Q07343 whole entry, looked up): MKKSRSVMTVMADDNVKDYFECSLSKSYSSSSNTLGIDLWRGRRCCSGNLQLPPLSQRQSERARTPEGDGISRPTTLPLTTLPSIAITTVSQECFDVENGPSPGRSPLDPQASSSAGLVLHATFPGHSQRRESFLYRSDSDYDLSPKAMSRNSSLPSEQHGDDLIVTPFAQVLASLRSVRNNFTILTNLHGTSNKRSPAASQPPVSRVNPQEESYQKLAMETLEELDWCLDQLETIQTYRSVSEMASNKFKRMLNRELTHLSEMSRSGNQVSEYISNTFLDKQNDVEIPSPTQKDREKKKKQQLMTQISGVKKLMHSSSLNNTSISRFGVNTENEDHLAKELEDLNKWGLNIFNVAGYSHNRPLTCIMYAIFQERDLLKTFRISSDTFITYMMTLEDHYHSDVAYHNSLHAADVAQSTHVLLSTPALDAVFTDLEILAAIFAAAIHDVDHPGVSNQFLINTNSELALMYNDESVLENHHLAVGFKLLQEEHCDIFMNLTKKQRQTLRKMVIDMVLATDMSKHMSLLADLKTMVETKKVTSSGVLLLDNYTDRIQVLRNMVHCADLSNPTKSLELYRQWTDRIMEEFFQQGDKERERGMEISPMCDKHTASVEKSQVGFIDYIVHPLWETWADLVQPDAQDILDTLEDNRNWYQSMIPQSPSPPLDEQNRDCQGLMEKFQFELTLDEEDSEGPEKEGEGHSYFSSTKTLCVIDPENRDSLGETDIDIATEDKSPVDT
Sequence of Glucocorticoid receptor (Homo sapiens) (P04150 whole entry, looked up): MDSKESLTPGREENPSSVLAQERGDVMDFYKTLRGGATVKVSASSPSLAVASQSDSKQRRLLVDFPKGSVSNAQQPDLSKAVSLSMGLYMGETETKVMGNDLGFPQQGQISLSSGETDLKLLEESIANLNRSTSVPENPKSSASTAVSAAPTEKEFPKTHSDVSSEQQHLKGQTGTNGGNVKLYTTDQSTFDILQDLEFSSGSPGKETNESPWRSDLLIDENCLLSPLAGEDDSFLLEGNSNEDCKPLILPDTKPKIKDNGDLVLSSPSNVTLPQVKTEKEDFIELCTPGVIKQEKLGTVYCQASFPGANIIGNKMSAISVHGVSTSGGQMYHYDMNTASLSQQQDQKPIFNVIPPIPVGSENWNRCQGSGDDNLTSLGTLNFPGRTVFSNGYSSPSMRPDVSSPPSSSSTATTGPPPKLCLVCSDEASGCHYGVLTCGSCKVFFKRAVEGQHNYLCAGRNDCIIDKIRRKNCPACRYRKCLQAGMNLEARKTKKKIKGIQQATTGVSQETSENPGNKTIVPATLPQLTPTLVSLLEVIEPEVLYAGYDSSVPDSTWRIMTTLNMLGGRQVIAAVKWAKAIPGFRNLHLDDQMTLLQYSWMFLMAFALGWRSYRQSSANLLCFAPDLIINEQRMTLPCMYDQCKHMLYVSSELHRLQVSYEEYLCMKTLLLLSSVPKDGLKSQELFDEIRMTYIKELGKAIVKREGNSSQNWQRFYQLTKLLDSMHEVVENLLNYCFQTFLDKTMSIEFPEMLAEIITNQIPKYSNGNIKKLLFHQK
Sequence of Cytochrome P450 1A2 (Homo sapiens) (P05177 whole entry, looked up): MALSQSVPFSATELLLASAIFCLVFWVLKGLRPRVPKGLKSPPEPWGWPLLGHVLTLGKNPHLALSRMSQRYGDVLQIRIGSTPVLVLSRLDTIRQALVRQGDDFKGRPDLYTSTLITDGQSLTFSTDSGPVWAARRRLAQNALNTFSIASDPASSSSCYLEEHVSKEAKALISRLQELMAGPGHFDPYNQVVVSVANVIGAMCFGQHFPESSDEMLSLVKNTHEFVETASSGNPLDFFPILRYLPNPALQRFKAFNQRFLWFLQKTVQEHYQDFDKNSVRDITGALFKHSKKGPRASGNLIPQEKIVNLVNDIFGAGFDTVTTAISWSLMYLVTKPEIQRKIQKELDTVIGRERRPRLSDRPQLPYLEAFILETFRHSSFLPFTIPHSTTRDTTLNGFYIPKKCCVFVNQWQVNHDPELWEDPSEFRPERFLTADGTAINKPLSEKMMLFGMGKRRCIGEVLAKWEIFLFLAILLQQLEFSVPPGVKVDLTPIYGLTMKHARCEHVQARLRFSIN
Sequence of Luciferin 4-monooxygenase (Photinus pyralis) (P08659 whole entry, looked up): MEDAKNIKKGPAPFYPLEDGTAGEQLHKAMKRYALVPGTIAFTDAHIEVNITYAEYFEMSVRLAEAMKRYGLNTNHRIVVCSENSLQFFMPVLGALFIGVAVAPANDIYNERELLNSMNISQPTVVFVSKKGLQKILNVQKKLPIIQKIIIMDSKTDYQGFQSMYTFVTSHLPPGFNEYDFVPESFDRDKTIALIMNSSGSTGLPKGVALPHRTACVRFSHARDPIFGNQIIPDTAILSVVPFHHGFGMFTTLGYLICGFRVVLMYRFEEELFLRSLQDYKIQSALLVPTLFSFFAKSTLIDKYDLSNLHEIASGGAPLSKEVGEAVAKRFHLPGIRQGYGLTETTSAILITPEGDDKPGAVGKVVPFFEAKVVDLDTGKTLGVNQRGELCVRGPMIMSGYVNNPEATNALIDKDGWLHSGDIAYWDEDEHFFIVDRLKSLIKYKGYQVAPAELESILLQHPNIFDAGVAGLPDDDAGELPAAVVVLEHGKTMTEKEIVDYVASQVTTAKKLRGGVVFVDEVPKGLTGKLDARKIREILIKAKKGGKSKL
Sequence of ATP-dependent 6-phosphofructokinase (Trypanosoma brucei brucei) (O15648 whole entry, looked up): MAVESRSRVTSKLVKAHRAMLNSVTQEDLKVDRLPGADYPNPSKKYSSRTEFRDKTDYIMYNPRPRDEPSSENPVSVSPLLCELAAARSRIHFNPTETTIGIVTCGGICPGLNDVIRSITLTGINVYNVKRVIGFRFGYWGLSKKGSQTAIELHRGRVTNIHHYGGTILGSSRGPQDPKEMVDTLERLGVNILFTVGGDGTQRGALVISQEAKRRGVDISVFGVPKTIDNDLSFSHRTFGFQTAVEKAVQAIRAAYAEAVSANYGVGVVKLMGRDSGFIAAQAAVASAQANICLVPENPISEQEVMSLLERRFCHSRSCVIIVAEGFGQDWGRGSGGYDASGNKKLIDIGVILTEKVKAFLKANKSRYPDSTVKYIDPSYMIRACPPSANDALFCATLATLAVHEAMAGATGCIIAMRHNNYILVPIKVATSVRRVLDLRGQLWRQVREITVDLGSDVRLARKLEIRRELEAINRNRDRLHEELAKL

As for `C[C@@H](C(=O)O)c1ccc(C(=O)c2cccs2)cc1`, the values for the activity change, negative = inhibition in [1] (setting [14]), in assay [3] (setting [14]) and in assay [9] were 4.04% [at 17.2 µM] (inactive), -1.88% [at 17.2 µM] (inactive) and 0.809% (inactive), respectively. Moreover, the Potency entry (in assay [2]; in assay [7]; in [8]; in [11]; in the assay with AS120; with CP238) was “inactive” each time. Also, in the assay with FAB9, the Potency entry was “inactive”. The values for the activity, negative = inhibition in [4] (setting [14]), in [13] (parasite line A) and in assay [13] (parasite line B) were 1.29% [at 17.2 µM] (inactive), 0.517% (inactive) and 11.1% (inactive), respectively. For the same molecule, the Potency in assay [5] and in assay [6] was > 20.6 µM (inactive) throughout. Further, the max response in assay [9] (setting [15]) was -2.83%; in [9] (setting [16]) it was -2.07%. Further, the result in [10] and in assay [12] was inactive.

`CO[C@H]1C[C@@H](O[C@@H]2[C@H](C)[C@H](O[C@@H]3O[C@@H](C)C[C@@H](N(C)C)[C@@H]3O)[C@H](C)C[C@]3(CO3)C(=O)[C@H](C)[C@H](O)[C@H](C)[C@H](C)OC(=O)[C@@H]2C)O[C@@H](C)[C@H]1O`: the activity change, negative = inhibition was 2.97% [at 17.2 µM] (inactive) in assay [1] (setting [14]), 8.23% [at 17.2 µM] (inactive) in assay [3] (setting [14]) and 1.28% (inactive) in [9]. In addition, the Potency result (in [2]; in assay [7]; in [8]; in assay [11]; in the assay with AS120; in the assay with CP238) was “inactive” each time. Also, the Potency entry in the assay with FAB9 is “inactive”. Also, the activity, negative = inhibition in assay [4] (setting [14]) was -6.44% [at 17.2 µM] (inactive); in assay [13] (parasite line A), -15.5% (inactive); in assay [13] (parasite line B) it was -11.7% (inactive). The Potency in [5] and in assay [6] was > 20.6 µM (inactive) throughout. Further, the max response in assay [9] (setting [15]) came out at 9.47%; in assay [9] (setting [16]) it was 11.6%. Besides, the call in [10] and in [12] was inactive.

On to `C[C@@]12C[C@@H](O)[C@H]3[C@@H](CCC4=CC(=O)CC[C@]43C)[C@H]1CC[C@H]2C(=O)CO`, for which the activity change, negative = inhibition is 4.07% (inactive) in [1] (at 17.2 µM (top of the series)); -3.18% (inactive) in assay [1] (at 38 µM (top of the series)); 0.118% (inactive) in assay [3] (at 17.2 µM (top of the series)); -0.571% (inactive) in assay [3] (at 38 µM (top of the series)); -3.75% (inactive) in assay [9]. For the same molecule, the values for the activity, negative = inhibition in assay [4] (at 17.2 µM (top of the series)) and in assay [4] (at 38 µM (top of the series)) were -0.637% (inactive) and -1.77% (inactive), respectively. The Potency was 74.2 nM (active) and 8.8 nM (active) in assay [5]; 0.179 µM (active) in assay [6]. In addition, the Potency result in assay [8] and in [11] was “inactive” throughout. In addition, the values for the max response in assay [9] (setting [15]) and in assay [9] (setting [16]) were -3.56% and -9.53%, respectively.
